SMN2 splice up = qHTS Assay for Enhancers of SMN2 Splice Variant Expression | HEK293 SMN2-luciferase splicing reporter, luminescence, 30-36 h | Potency, µM (highest dose often 46.1 µM), for the others: at the highest dose activity change, positive = activation, most hits filed as activators | hit rate 2.8% among 210,000 | AID 1458, 2008; note: % of control where 0% means no effect; nearly all actives have a fitted effect of over 55% in size
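qHTS luciferase splicing reporter: luminescence rises when SMN2 exon 7 is included in transfected HEK293 cells. Compound exposure lasted 30-36 h at 37C, with 4.5 mM final sodium butyrate as control, followed by a ONE-Glo read.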
FLuc modulator = qHTS profiling assay for firefly luciferase inhibitor/activator using purifed enzyme and Km concentrations of substrates (counterscreen for miR-21 project). Luciferin 4-monooxygenase (Photinus pyralis), P08659. purified FLuc, Km substrates, luminescence inhibition. Potency, µM (series often up to 57.5 µM), for inactives: at the highest dose activity change, negative = inhibition, most hits filed as inhibitors. hit rate 6.9% among 360,000;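 note: plate controls were vehicle for no effect and reference inhibitor for full effect; nearly all actives have a fitted effect of over 55% in size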
Target sequence (P08659 whole entry, looked up): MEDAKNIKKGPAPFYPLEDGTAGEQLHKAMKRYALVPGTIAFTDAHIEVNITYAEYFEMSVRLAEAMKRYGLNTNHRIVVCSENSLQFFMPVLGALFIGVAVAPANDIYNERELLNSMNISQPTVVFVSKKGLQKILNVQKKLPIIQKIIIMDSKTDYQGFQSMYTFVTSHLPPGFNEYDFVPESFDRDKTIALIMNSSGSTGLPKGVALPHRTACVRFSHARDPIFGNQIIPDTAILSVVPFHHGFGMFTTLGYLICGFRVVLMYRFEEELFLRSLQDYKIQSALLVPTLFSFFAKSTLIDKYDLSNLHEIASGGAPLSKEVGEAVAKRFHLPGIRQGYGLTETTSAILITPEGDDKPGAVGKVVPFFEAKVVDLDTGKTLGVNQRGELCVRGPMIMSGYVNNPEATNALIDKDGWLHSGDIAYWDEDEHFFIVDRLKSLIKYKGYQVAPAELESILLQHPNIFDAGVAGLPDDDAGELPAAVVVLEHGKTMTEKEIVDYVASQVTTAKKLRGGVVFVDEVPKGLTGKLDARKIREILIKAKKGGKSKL
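Purified P. pyralis luciferase, 10 nM final, with Km-level 10 uM D-luciferin and 10 uM ATP in 50 mM Tris acetate pH 7.5, 10 mM Mg acetate, 0.01% Tween-20, 0.05% BSA; 6-point qHTS titration about 60 µM downward; luminescence read.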
NPC1 promoter act = qHTS Assay for NPC1 Promoter Activators. Huh7 NPC1 promoter luciferase reporter, 24 h. Potency, µM (top dose mostly 9.22 µM), for the others: top-dose activation, hits mostly activators. hit rate 2.4% among 320,000. AID 485313, 2010; note: % of control where 0% means no effect; nearly all actives have a fitted effect of over 60% in size
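Huh7 reporter cells (NPC1 promoter driving luciferase) are dosed with compound for 24 h at 37 °C, 5% CO2; luciferase detection reagent is then added and luminescence measured after 10 min at ambient temperature.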
KinaseGlo FLuc = Counterscreen for Luciferase (Kinase-Glo TM) Inhibition. AID 1379, 2008. Potency, µM (top dose mostly 38.3 µM), for the others: at the top dose activity change, negative = inhibition, actives largely listed as inhibitors. hit rate 0.28% among 200,000. Kinase-Glo luciferase, ATP luminescence, 8 min. Luciferin 4-monooxygenase (Photuris pensylvanica), Q27757; note: % is set by controls: 0 for no effect and ±100 for the full control effect; nearly all actives have a fitted effect of over 60% in size
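Compound is pinned into ATP-containing buffer (10 uM ATP, imidazole pH 7.2, 7 mM MgCl2). Kinase-Glo luciferase reagent is then added. Light output is recorded following an 8-min room-temperature incubation.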
Rab9 prom act = qHTS Assay for Rab9 Promoter Activators; AID 485297, 2010; Potency, µM (top dose mostly 9.22 µM), for the others: top-dose activation, negative = inhibition, hits mostly activators; Huh7 Rab9 promoter-luciferase reporter, luminescence, 24 h; hit rate 2.8% among 320,000; note: % of control where 0% means no effect; nearly all actives have a fitted effect of over 60% in size
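Luminescence read-out: Huh7 cells stably expressing Rab9-luciferase, treated 24 h with compound at 37 °C, then lysed with luciferase reagent for 10 min at ambient before reading.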
ELG1 genotox = qHTS screen for small molecules that induce genotoxicity in human embryonic kidney (HEK293T) cells expressing luciferase-tagged ELG1; hit rate 1.3% among 330,000; Potency, µM (titrated, usually from 46 µM), for the others: at the highest dose activity change, positive = activation, actives largely listed as activators; HEK293T ELG1-luciferase reporter, luminescence, 16 h; note: % of control where 0% means no effect; nearly all actives have a fitted effect of over 60% in size
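Cells (2,000/well) expressing the ELG1-luciferase fusion are dosed by pin tool and kept 16 hr at 37 °C, 5% CO2. Signal comes from ONE-Glo luciferase reagent after 30 min at room temperature.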
An asterisk follows results filed as active; ? = inconclusive; . = no result given; ! = a repeat was not active; [ ] = remark or other dose. The list is not random: actives were taken first. Their share in the collection is about 7.5%. Calls come from the whole dose curve; as a rule, active = well fitted curve in the direction sought with a large enough effect; inconclusive = small, poorly fitted or top-dose-only effect, or another doubt; inactive = no such curve, though single readings can be large; an effect the other way counts as inactive or inconclusive. Potency is the fitted concentration of half-maximal effect.

SMILES	SMN2 splice up	FLuc modulator	NPC1 promoter act	KinaseGlo FLuc	Rab9 prom act	ELG1 genotox
COc1ccc(-c2cc(C(=O)Nc3ccc(S(=O)(=O)Nc4ncccn4)cc3)c3ccccc3n2)cc1	.	4.8µM*	4%	.	3%	15%
CCc1ccc(-c2nc(NC(=S)NC(=O)c3cccs3)sc2C)cc1	16%	3%	3%	3%	1%	3%
COc1ccc(-c2nn3c(=O)cc(CN4CCN(C(=O)Nc5cc(C)ccc5C)CC4)nc3s2)cc1	.	-7%	.	.	.	.
Cc1ccc2nc(-c3ccc(NC(=O)Cc4cccs4)cc3)[nH]c2c1	2.5µM*	1.3µM*	2µM*	-2%	1µM*	?
Cc1ccc2nc(CN3CCN(S(=O)(=O)c4ccc(F)cc4)CC3)oc2c1	.	-1%	.	.	.	.
COc1ccc(/C=C/C(=O)O/N=C(\N)c2ccccc2)cc1OC	?	17µM*	?	0%	?	?
O=C(Nc1ccc(F)cc1)Nc1ccc2snnc2c1	8%	24µM*	.	.	.	.
CC[C@@H](CS(=O)(=O)O)[N+](=O)[O-]	-12%[9.22 µM]	.	.	-2%[7.66 µM]	.	.
CC[C@H](C)C(=O)O[C@H]1C[C@@H](C)C=C2C=C[C@H](C)[C@H](CC[C@@H]3C[C@@H](O)CC(=O)O3)[C@H]21	16µM*!	4%	3%	-2%	0%	-1%
O=C(Nc1nnc(-c2ccccc2Cl)o1)c1ccco1	?	6µM*	20%	-8%	-4%	?
CCS(=O)(=O)Nc1cc(-c2nc3cccnc3s2)ccc1C	11µM*	9.5µM*	3.5µM*	-3%	24%	2.9µM*
Cc1ccc2oc(-c3ccccc3)c(C(=O)O)c(=O)c2c1	?	21µM*	3.5µM*	-3%	?	?
O=C(CCl)Nc1c(C(=O)Nc2ccc3c(c2)OCCO3)oc2ccccc12	.	?	4µM*	.	4µM*	?
CCCCc1nnc(NC(=O)c2ccccc2OCc2c(C)noc2C)s1	.	1%	0%	.	15%	0%
O=C(NC1CC1)c1sc2cc(Cl)ccc2c1Cl	.	6.7µM*	?	.	?	?
CCc1ccc2oc(-c3cc(N)cc(C)c3O)nc2c1	?	?	6%	-6%	?	?
O=C(O)c1ccc(NC(=S)NC(=O)c2ccc(-c3ccc(Br)cc3)o2)cc1	.	-5%	1%	.	2%	7%
CCCC(=O)Nc1nc(-c2ccc3c(c2)OCCO3)cs1	8.9µM*	6µM*	1.8µM*	2%	3.2µM*	2.6µM*
CC(=O)c1cccc(NC(=O)CSc2nnc3ccc(-c4ccc(C)cc4)nn23)c1	.	-5%	.	.	.	.
Clc1ccccc1Nc1nnc(-c2ccncc2)s1	3.2µM*	0.95µM*	0.56µM*	1.3µM*	0.45µM*	?
CCOC(=O)Cn1nc(NC(=O)c2ccc(C(=O)OC)cc2)cc1C	.	11µM*	?	.	17%	18%
CC1CC(NC(=O)/C=C/C(=O)O)CC(C)(C)C1 (stereo unspecified)	.	2%	0%	.	-1%	0%
O=C(Nc1ccc2ccccc2c1)c1cccc(F)c1	.	2.1µM*	1.3µM*	.	0.71µM*	?
N#C/C(=C\c1ccc(-c2ccccc2)o1)C(=O)Nn1cnnc1	-2%	19µM*	-1%	-2%	-1%	1%
c1ccc(-c2ccc(-c3cnc4n3CCCCC4)cc2)cc1	-15%	12µM*	?	-5%	26%	?
SMILES	SMN2 splice up	FLuc modulator	NPC1 promoter act	KinaseGlo FLuc	Rab9 prom act	ELG1 genotox
CC(=O)Nc1cccc(-c2csc(Nc3ccc(Cl)cn3)n2)c1	11µM*	2.4µM*	2µM*	3%	3.2µM*	?
N#Cc1cc2cc3c(cc2nc1N1CCCCC1)OCCO3	13µM*	4.3µM*	?	-1%	6.3µM*	?
CC1CCN(c2nc3ccccc3nc2SCC(=O)Nc2ccccc2C(C)C)CC1	4%	-5%	.	.	.	.
COc1ccc(/C=C2\N=C(c3ccc(C)cc3)OC2=O)cc1	.	?	-2%	.	4%	0%
Cc1cc(SCC(=O)N/N=C/c2ccc(O)c(O)c2)c(C)cc1Br	18%	6%	-7%	-2%	1%	-9%
CC(Cc1cccnc1)NC(=O)c1cc(COc2ccc(F)cc2F)on1 (stereo unspecified)	.	-10%	-3%	.	6%	-6%
O/N=C/c1ccc(OCc2ccccc2)c(Br)c1	16µM*	7.6µM*	19%	0%	3.2µM*	15µM*
CN(Cc1nc(-c2ccccn2)no1)S(=O)(=O)c1ccccc1	22%	-9%	12%	-1%	-1%	?
COc1ccc(/C=N/Nc2nc(Nc3ccccc3)nc(N3CCCCC3)n2)cc1OC	19%	1.1µM*	?	1%	?	-7%
Cc1cc(C)c(NC(=O)CNC(=O)[C@@H]2CCCN2C(=O)c2cccs2)c(C)c1	.	6%	-1%	.	0%	-2%
CCOC(=O)CNc1nc(Cl)nc(Nc2ccc(C)cc2)n1	.	2%	3%	.	3%	-2%
O=C(OCC(=O)N1CCCC1)c1c[nH]c2ccccc12	.	.	9%	.	22%	5%
O=C(N/N=C/c1ccc(-c2ccccc2Cl)o1)c1ccccc1	?	13µM*	0%	1%	16%	18%
Cc1csc(NC(=O)c2cc(C)nc3ccccc23)n1	-1%	-9%	-7%	-1%	-2%	-7%
O=C(COC(=O)COc1cccc(Br)c1)Nc1ccc(F)cc1F	.	2%	-2%	.	-1%	-3%
S=C(Nc1ccc(Br)cc1)NC1CCCC1	11µM*	12µM*	26%	-1%	?	12%
CCOC(=O)c1cc(-c2cccc(C(F)(F)F)c2)nc2nc(SC)[nH]c(=O)c12	5%	12µM*	-2%	0%	-2%	-6%
Nc1nc(N)nc(-c2ccccc2)n1	6%	-2%	0%	-3%	2%	0%
COc1cccc(NC(=O)Nc2nc(SC(C)(C)C)ns2)c1	.	11µM*	17%	.	8%	2%
Cc1ccc(-n2ncc3c(SCc4ccccc4)ncnc32)cc1	11µM*	11µM*	4µM*	3%	?	?
c1ccc(-c2cc(-c3ccccc3)n3ncnc3n2)cc1	-31%	0%	-1%	10%	-9%	3%
S=C(N/N=C/c1ccco1)NC1CC2CCC1C2 (stereo unspecified)	.	19µM*	?	.	?	?

Bioassay records (PubChem)
